Only some compounds are listed: those with a hit (about 12% of all), similar ones and a draw of the others.
Arbovirus anti = antivirals against arbovirus infection, primary screen, cell-based, full library, 10K replicate subset | 200,000 tested, 0.37% active | inhibition, % at 10 µM | arbovirus infection cell-based antiviral screen | AID 1251, 2008; in the data active = inhibition above about 30%
CHOP inhibitor = inhibitors of CHOP promoter induction, primary screen, cell-based, unfolded protein response, luciferase reporter | CHO-K1 CHOP-promoter luciferase, tunicamycin-induced, 15-18 h | inhibition, % at 10 µM | 220,000 tested, 3.8% active | AID 2732, 2010;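 active = compounds that reduced the stress-induced luciferase reporter signal by more than about 70% of percent inhibition, limit read from the data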;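 note: 0% = tunicamycin plus vehicle and 100% = wells without tunicamycin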
Lmaj promast = Leishmania major promastigote growth inhibition, primary screen; AID 1063, 2008; inhibition, % at 10 µM; 200,000 tested, 9% active; Leishmania major promastigotes, resazurin fluorescence viability; in the data active = inhibition above about 50%;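 note: promastigotes grown with compound for 44 hours at 28 °C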
WT yeast gro inh = growth inhibition of WT strain, primary screen, mitochondrial fusion inhibitor project, WT and mutant strains, chemical genetic; 190,000 tested, 2.1% active; AID 1362, 2008; mitochondrial fusion phenotypic screen; inhibition, % at 10 µM; in the data active = inhibition above about 58%; tested in S. cerevisiae
Numbers without * were called inactive; / = not tested or not shown.

SMILES	Arbovirus anti	CHOP inhibitor	Lmaj promast	WT yeast gro inh
O=C(CS(=O)c1ccccc1[N+](=O)[O-])Oc1ccc(Br)cc1 (centres undefined)	-5	26	6	20
CCCc1nnc(NC(=O)Cn2c(=O)oc3cc(Br)ccc32)s1	3	48	-4	9
CN1CCN(S(=O)(=O)c2ccc(Cc3ccc(S(=O)(=O)N4CCN(C)CC4)cc3)cc2)CC1	-7	19	65*	-11
CN1CCN(c2ccc(Cl)cc2NC(=O)c2ccc(S(=O)(=O)N3CCCCCC3)cc2)CC1	2	-25	88*	6
O=C1C2C3C=CC(C3)C2C(=O)N1CCN1CCN(Cc2ccc([N+](=O)[O-])cc2)CC1 (centres undefined)	3	-12	72*	3
O=C(/C=C/c1ccccc1)Nc1cccc(S(=O)(=O)Nc2ccccc2F)c1	18	29	0	55
COC(=O)c1ccc(NC(=O)C2CCCN2S(=O)(=O)c2ccc(OC)cc2)cc1 (centres undefined)	0	-113	58*	-1
COc1cc(OC)c(C(=O)CCC(=O)O)cc1OC	5	-6	71*	-4
C/C=C/c1ccc(OCCCNCC(C)O)c(OC)c1 (centres undefined)	-5	-16	-1	9
Cc1sc(NC(=O)CSc2nnnn2C2CCCCC2)c(C#N)c1C	-1	13	10	75*
c1ccc(-c2oc3ncnc(NCCCN4CCOCC4)c3c2-c2ccccc2)cc1	-28	36	100*	-6
Fc1ccc(Br)cc1C1C=C(c2ccc(Br)s2)Nc2ncnn21 (centres undefined)	37*	/	-1	-10
O=C(NC(=S)Nc1ccccc1N1CCCC1)c1ccccc1[N+](=O)[O-]	4	27	12	43
COc1ccc(CN(Cc2cccn2C)C(=O)c2cc3cc(OC)ccc3[nH]2)cc1	/	2	/	/
Cc1ccc(NC(=S)NC2CCN(Cc3ccccc3)CC2)cc1	22	18	100*	4
Cc1ccc2oc(=O)n(CCCOc3ccccc3C)c2c1	-10	82*	0	64*
COC(=O)c1c(C)oc(C)c1S(=O)(=O)NC(C)(C)C	/	-1	/	/
Cc1ccc(S(=O)(=O)/N=S(\C)CC2CC2(Cl)Cl)cc1 (centres undefined)	-3	22	-6	0
COc1ccc(C(=O)/C=C/c2ccc(OC)c(COc3ccccc3F)c2)cc1	8	-6	45	5
CN(NS(=O)(=O)c1ccc(Cl)cc1)c1nc(C(F)(F)F)nc2ccccc12	14	37	3	54
Cc1cccc(NC(=S)NCC(C)CSc2ccc(Cl)cc2)c1 (centres undefined)	-23	2	86*	82*
Cc1ccc(C(=O)Nc2ccc(Cc3ccncc3)cc2)cc1[N+](=O)[O-]	-13	27	22	9
C/C(=N\NS(=O)(=O)c1ccc(C)cc1)c1ccc(C)s1	-3	-10	-7	-18
CC(=O)Nc1ccc(CN2CCCC(C(=O)c3cccc(C(F)(F)F)c3)C2)cc1 (centres undefined)	-1	18	23	5
CC1=NN(c2ccccc2)C(=O)/C1=C/c1cc2cc(C)ccc2nc1N1CCCCC1	29	18	90*	71*
SMILES	Arbovirus anti	CHOP inhibitor	Lmaj promast	WT yeast gro inh
COc1ccc(CCn2c(=S)[nH]c3cc(C(=O)NCc4ccco4)ccc3c2=O)cc1OC	-3	96*	15	1
CC1CCc2c(sc(NC(=O)CSc3ncn[nH]3)c2C#N)C1 (centres undefined)	/	85*	/	/
COc1cccc(-c2nnc3sc(C4CCCCC4)nn23)c1	4	74*	5	-11
Cc1oc(-c2ccc3c(c2)OCCO3)cc1C(=O)O	0	72*	-6	33
O=C1NC(=S)N/C1=C\c1cccnc1	/	36	/	/
O=C(c1ccccc1)c1ccc(OCCOCCN2CCN(Cc3ccccc3)CC2)cc1	12	34	56*	28
N=c1c(-c2nc3ccccc3[nH]2)cc(C(=O)c2cccs2)nn1-c1ccccc1	-26	-53	100*	-9
Cc1ccc(N2C(=O)C3ON(c4ccccc4)C(CC(C)C)C3C2=O)cc1 (centres undefined)	/	12	/	/
Cc1c(/C=N/NC(=O)COc2ccccc2[N+](=O)[O-])c2ccccc2n1C	-7	55	56*	0
CCN(CC)c1ccc(/C=N/NC(=S)NC)c(O)c1	-21	-46	83*	4
O=C(C(Cl)Cl)N1c2ccccc2OCC1c1ccccc1 (centres undefined)	-18	53	11	-12
Cc1ccc(C)c(NC(=O)c2cc(-c3ccccc3)nn2-c2ccccc2)c1	-1	30	17	74*
COc1cc(C)c(C)cc1S(=O)(=O)N1CCN(Cc2ccc3c(c2)OCO3)CC1	-11	-9	60*	16
CCCn1c(SCC(=O)Nc2cc(S(=O)(=O)N(C)C)ccc2OC)n[nH]c1=O	7	-4	-6	-12
CN1CCN(CC(O)COc2ccc(OCC(O)CN3CCN(C)CC3)cc2)CC1 (centres undefined)	8	-13	0	-7
COc1ccccc1C1C2=C(N=c3s/c(=C/c4cccc(OCC(=O)O)c4)c(=O)n31)c1ccccc1CC2 (centres undefined)	41*	53	-2	11

Bioassay records as filed in PubChem BioAssay.
